# From PubChem BioAssay
# Values without a mark were called inactive. No rule for the calls is given here. Where a SMILES comes first, the peptide text is derived from it. The star is where a group is joined. Boc = CC(C)(C)OC(=O)*
# Target: Pantothenate synthetase (Mycobacterium tuberculosis (strain ATCC 25618 / H37Rv)) (UniProt P9WIL5)
# Test: Coupled enzyme confirmation of inhibitors against recombinant Mtb PanC (AID 375);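 also: 0% = full reaction with vehicle and 100% = no enzyme background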
# Conditions: coupled enzyme assay; at 10 µM, stronger effect = higher value
# Pantothenate synthetase (Mycobacterium tuberculosis (strain ATCC 25618 / H37Rv)), sequence (P9WIL5 whole entry, looked up): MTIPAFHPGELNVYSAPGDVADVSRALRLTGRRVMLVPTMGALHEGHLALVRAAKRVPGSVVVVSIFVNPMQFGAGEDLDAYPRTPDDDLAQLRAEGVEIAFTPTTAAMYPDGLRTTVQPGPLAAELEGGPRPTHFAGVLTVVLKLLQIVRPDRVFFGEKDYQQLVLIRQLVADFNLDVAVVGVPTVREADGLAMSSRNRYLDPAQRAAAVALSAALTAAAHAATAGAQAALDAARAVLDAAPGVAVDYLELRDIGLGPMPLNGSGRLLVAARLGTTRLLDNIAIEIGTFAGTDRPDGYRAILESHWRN
row,Compound,inhibition [%]
1,Cc1nc2ccc(NC(=O)NCc3ccco3)cc2s1,0
2,C[C@]12C=CC(=O)C=C1CC[C@H]1[C@@H]3C[C@@H](O)[C@](O)(C(=O)CO)[C@@]3(C)C[C@H](O)[C@@]12F,0
3,CC(=O)NC1CC2CCCC(C1)N2CC(=O)Nc1ccccc1 (stereo not given),3
4,COC(=O)c1ccc(CSc2nc3c(cnn3-c3ccc(F)cc3)c(=O)[nH]2)o1,4
5,CCN(CCCNC(=O)c1cn(CC)c2ccc(S(=O)(=O)N(C)C)cc2c1=O)c1cccc(C)c1,7
6,c1ccc(-c2cc(CSc3nc4ccccc4[nH]3)on2)cc1,0
7,C1COC(NC(C2CC2)C2CC2)=N1,4
8,Cc1sc2nc(SCC(=O)NCc3ccco3)n(CCc3ccccc3)c(=O)c2c1C,0
9,CC(C)c1ccc(-c2nc(N3CCOCC3)[nH]c(=O)c2C#N)cc1,7
10,Cn1nnnc1SCSc1nnnn1C,1
11,COc1cc(C2Nc3cccc4cccc(c34)N2)cc(OC)c1O,0
12,O=C(OC1CCOC1=O)c1ccc2ccccc2n1 (stereo not given),4
13,CCOc1ccccc1Nc1nnc(SCC(=O)N2CCCC2)s1,0
14,N#CC1=C(N)OC2=C(CCC/C2=C/c2ccoc2)C1c1ccoc1 (stereo not given),2
15,Cn1c(SCC(=O)c2cc3ccccc3o2)nnc1-c1ccccc1,1
16,CCCn1nc(NC(=O)c2cccs2)c2cc3cc(OC)ccc3nc21,0
17,COc1ccccc1Nc1nc(N)nc(CSc2nccc(C)n2)n1,0
18,COc1nc(OC)nc(N2CCC(NC(=O)C(Cc3ccc(C(C)C)cc3)NC(C)=O)CC2)n1 (stereo not given),5
19,CC(=O)Nc1ccn(-c2ccccc2)n1,2
20,Cc1ccc2oc(C(=O)Nc3c(C)n(C)n(-c4ccccc4)c3=O)c(C)c2c1,0

row,Compound,inhibition [%]
1,CCc1nnc2sc(-c3cc(-c4ccccc4)nc4ccccc34)nn12,3
2,O=C(NC1CCCCCC1)c1cc(S(=O)(=O)N2CCC3(CC2)OCCO3)ccc1F,5
3,CCCC(=O)N(c1ccc2oc(=O)sc2c1)S(=O)(=O)c1ccccc1,0
4,Cn1c(=O)c2c(nc(NCc3ccco3)n2C/C=C/c2ccccc2)n(C)c1=O,0
5,CC(NC(=O)OC(C)(C)C)C(=O)N1CCCC1C(=O)NC(Cc1ccccc1)C(N)=O (stereo not drawn) (Boc-Ala-Pro-Phe-NH2; configuration not given here),7
6,CCc1nnc(NC(=O)CSc2nc3ccccc3s2)s1,2
7,C=C(C)Cn1c(CCNC(=O)CC)nc2ccccc21,0
8,Cc1ccc(-n2ncc3c(=O)n(CC(=O)NC4CCCCC4)cnc32)cc1C,12
9,Cc1cccc2cc(CN(CC3CCCO3)C(=O)c3cnccn3)c(=O)[nH]c12 (stereo not given),0
10,CCC(C)(C)n1nnnc1C(c1cc2cc(C)ccc2[nH]c1=O)N1CCCC1 (stereo not given),8
11,Cc1sc2nc(SCC(=O)Nc3c(C)n(C)n(-c4ccccc4)c3=O)n(C)c(=O)c2c1C,0
12,O=C(C1CCCN(S(=O)(=O)c2cccs2)C1)N1CCc2ccccc2C1 (stereo not given),9
13,COc1ccc(OC)c(Nc2cc(-c3ccccc3)nc(N)n2)c1,1
14,COc1ccc(OC)c(C(C)NC=O)c1 (stereo not given),4
15,COC(=O)c1c(N)n(-c2cc(OC)cc(OC)c2)c2nc3ccccc3nc12,1
16,CC(=O)Nc1cc2c(nc1C)nc(C)n2Cc1ccc(Br)cc1,0
17,O=C(O)c1ccc(S(=O)(=O)Cc2ccccc2)cc1,0
18,O=C(Nc1ccccn1)NC(C(F)(F)F)C(F)(F)F,0
19,Cc1ccc(C)c(OCCCC(C)(C)C(=O)O)c1,0
20,Cc1cccc2cc(C#N)c(NCCNC(=O)NC3CCCCC3)nc12,1
